# Results as given in the supplement of paper PMC9135407.
# Values joined by “and” are separate entries in the source; they are usually repeats but may differ in a detail not shown here. Identical values can stand only once. Counter-ions that a name gives are not always drawn. The campaign covered roughly 5,800 compounds. About 620 (11%) showed activity. This excerpt belongs to a sample that is enriched for actives. A number with no mark means an inactive call.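 How the source made its calls: active = score above a cut-off or among the top three wells of a plate; in these data no inactive exceeds 0.85.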
# System: primary human hepatic stellate cells (donor 1)
# Assay: scaled lipid accumulation score (0 = DMSO-like, 1 = nortriptyline-like); higher = stronger HSC inactivation (lipid re-accumulation), active = hit call of the paper
# Conditions: 48 h
# [1] = library stock concentration: 10 mM
# [2] = library stock concentration: 3.33 mM
# [3] = library stock concentration: 1 mM
# [4] = library stock concentration: 4.9 mM
smiles,measurement,setting,value
CS(=O)(=O)CCNCc1ccc(-c2ccc3ncnc(Nc4ccc(OCc5cccc(F)c5)c(Cl)c4)c3c2)o1.Cc1ccc(S(=O)(=O)O)cc1.Cc1ccc(S(=O)(=O)O)cc1 [listing 1 of 2 here],scaled lipid accumulation score,[1],1.23 (active)
CS(=O)(=O)CCNCc1ccc(-c2ccc3ncnc(Nc4ccc(OCc5cccc(F)c5)c(Cl)c4)c3c2)o1.Cc1ccc(S(=O)(=O)O)cc1.Cc1ccc(S(=O)(=O)O)cc1 [listing 2 of 2 here],scaled lipid accumulation score,[2],1.36 (active)
same,scaled lipid accumulation score,[1],1.55 (active)
CCCCC[C@H](O)/C=C/[C@@H]1[C@@H](C/C=C/CCCC(=O)O)[C@@H](O)C[C@H]1O [5-trans Prostaglandin F2.alpha. (tromethamine salt)],scaled lipid accumulation score,[3],≤ 0
CCCCC[C@H](O)/C=C/[C@@H]1[C@@H](C/C=C/CCCC(=O)O)[C@@H](O)C[C@H]1O [5-trans Prostaglandin F2.alpha.],scaled lipid accumulation score,[3],≤ 0
CC(C)(C)n1nc(Cc2cccc3ccccc23)c2c(N)ncnc21,scaled lipid accumulation score,[3],≤ 0
CCCCC[C@@](C)(O)/C=C/[C@H]1C(=O)C[C@H](O)[C@@H]1C/C=C\CCCC(=O)O [15(R)-15-methyl Prostaglandin D2],scaled lipid accumulation score,[3],≤ 0
CCCCCCCCCCCCCC(=O)N[C@H](C)[C@@H](O)c1ccccc1 [D-erythro-MAPP],scaled lipid accumulation score,[3],≤ 0 and 0.048
CC1(C2CCCC2)Cc2cc(OCC(=O)O)c(Cl)c(Cl)c2C1=O (configuration not stated),scaled lipid accumulation score,[1],≤ -0.055
same,scaled lipid accumulation score,library stock concentration: 14 mM,≤ -0.021
N[C@@H](C(=O)N[C@@H]1C(=O)N2C(C(=O)O)=C(CSc3cn[nH]n3)CS[C@H]12)c1ccc(O)cc1,scaled lipid accumulation score,[1],≤ 0
"CCCCC/C=C/C=C1/C=CC(=O)[C@@H]1C/C=C\CCCC(=O)O [15-deoxy-.DELTA.12,14-Prostaglandin A2]",scaled lipid accumulation score,[3],≤ 0
CCC(=O)c1ccc2c(c1)N(CCCN(C)C)c1ccccc1S2.Cl [Propionylpromazine hydrochloride],scaled lipid accumulation score,[1],0.862 (active)
CC(=O)c1ccc2c(c1)N(CCCN(C)C)c1ccccc1S2.O=C(O)/C=C\C(=O)O [Acepromazine maleate],scaled lipid accumulation score,[1],0.989 (active)
CC(=O)c1ccc2c(c1)N(CCCN(C)C)c1ccccc1S2 [Acepromazine maleate],scaled lipid accumulation score,library stock concentration: 4.5 mM,0.524
CC(=O)c1ccc2c(c1)N(CCCN(C)C)c1ccccc1S2 [Acetopromazine maleate salt],scaled lipid accumulation score,,0.726
CC#CCC(C)[C@@H](O)/C=C/[C@@H]1[C@H]2C/C(=C\CCCC(=O)O)C[C@H]2C[C@H]1O (stereo partly drawn) [5-cis-15(R)-Iloprost],scaled lipid accumulation score,[3],≤ 0
CN(C)[C@@H]1C(O)=C(C(N)=O)C(=O)[C@@]2(O)C(O)=C3C(=O)c4c(O)cccc4[C@@](C)(O)[C@H]3[C@H](O)[C@@H]12 [Oxytetracycline hydrochloride],scaled lipid accumulation score,[1],≤ 0
CN(C)[C@@H]1C(O)=C(C(N)=O)C(=O)[C@@]2(O)C(O)=C3C(=O)c4c(O)cccc4[C@@](C)(O)[C@H]3[C@H](O)[C@@H]12 [Oxytetracycline],scaled lipid accumulation score,library stock concentration: 4 mM,0.025
same,scaled lipid accumulation score,[1],≤ 0
CN(C)[C@@H]1C(O)=C(C(N)=O)C(=O)[C@@]2(O)C(O)=C3C(=O)c4c(O)cccc4[C@@](C)(O)[C@H]3[C@H](O)[C@@H]12 [Oxytetracycline dihydrate],scaled lipid accumulation score,,0.056
C[C@@H](O)CN(CCN(C[C@@H](C)O)C[C@@H](C)O)C[C@@H](C)O,scaled lipid accumulation score,[1],≤ 0
NNC(=O)c1ccncc1.Nc1ccc(C(=O)O)c(O)c1 [Pasiniazid],scaled lipid accumulation score,[1],≤ -0.027
C#CCCC[C@@H](O)CCCCCCCCCCC(=O)O [12(S)-hydroxy-16-Heptadecynoic Acid],scaled lipid accumulation score,[3],≤ 0
COC(=O)CCSCc1ccc(-c2onc(C)c2NC(=O)OC(C)c2ccccc2Cl)cc1 (configuration not stated),scaled lipid accumulation score,[2],0.07
same,scaled lipid accumulation score,[1],≤ 0
O=C(O)c1c(Sc2ccccc2)c2cc(Cl)ccc2n1Cc1ccc(Cl)cc1,scaled lipid accumulation score,[1],≤ -0.001
Cl.Clc1ccc(Cn2c(CN3CCCC3)nc3ccccc32)cc1 [Clemizole hydrochloride],scaled lipid accumulation score,[1],0.991 (active)
Clc1ccc(Cn2c(CN3CCCC3)nc3ccccc32)cc1 [Clemizole hydrochloride],scaled lipid accumulation score,,0.205
CCCCCC(O)C=CC1C2CC(CO2)C1CC=CCCCC(=O)O (configuration not stated),scaled lipid accumulation score,[3],≤ 0 and ≤ -0.021
COCC[n+]1c2c(n(Cc3cnccn3)c1C)C(=O)c1ccccc1C2=O [YM155 (Sepantronium Bromide)],scaled lipid accumulation score,[2],0.529
same,scaled lipid accumulation score,[1],0.748
N#Cc1c(C2CCNCC2)cc(-c2c(O)cccc2OCC2CC2)nc1N,scaled lipid accumulation score,library stock concentration: 80 uM,≤ -0.016
same,scaled lipid accumulation score,library stock concentration: 400 uM,≤ -0.016
same,scaled lipid accumulation score,library stock concentration: 2 mM,0.483
Cl.N#CC1=C(N)NC(=C2C(=O)C=CC=C2OCC2CC2)C=C1C1CCNCC1,scaled lipid accumulation score,[1],1.09 (active)
N#Cc1c(C2CCNCC2)cc(-c2c(O)cccc2OCC2CC2)nc1N [IKK-2 Inhibitor VIII],scaled lipid accumulation score,[2],0.136
"N#CCCc1ccc2c(c1)-c1[nH]c3ccc([N+](=O)[O-])cc3c1CC(=O)N2 [Alsterpaullone, 2-Cyanoethyl]",scaled lipid accumulation score,[2],0.08
CCCCCCCC/C=C\CCCCCCCCCCCCCC(=O)N[C@@H](CO)[C@H](O)/C=C/CCCCCCCCCCCCC [Nervonic Ceramide],scaled lipid accumulation score,[3],0.002
CCCCC[C@@H](O)/C=C/[C@H]1[C@H](O)CC(=O)[C@@H]1C/C=C\CCCC(=O)O [15(R)-Prostaglandin E2],scaled lipid accumulation score,[3],≤ 0
CN1CCN(CCCN2c3ccccc3Sc3ccc(C(F)(F)F)cc32)CC1 [Trifluoperazine],scaled lipid accumulation score,[4],0.434
CN1CCN(CCCN2c3ccccc3Sc3ccc(C(F)(F)F)cc32)CC1,scaled lipid accumulation score,[1],0.99 (active)
CCSc1ccc2c(c1)N(CCCN1CCN(C)CC1)c1ccccc1S2 [Thiethylperazine malate],scaled lipid accumulation score,,0.362
CN(C)CCCN1c2ccccc2Sc2ccc(C(F)(F)F)cc21 [Triflupromazine hydrochloride],scaled lipid accumulation score,,0.585
same,scaled lipid accumulation score,library stock concentration: 5.1 mM,0.697
same,scaled lipid accumulation score,[1],0.508 and 0.792
CN1CCN(CCCN2c3ccccc3Sc3ccc(C(F)(F)F)cc32)CC1.Cl.Cl [Trifluoperazine],scaled lipid accumulation score,library stock concentration: 10.4 mM,0.892 (active)
CN1CCN(CCCN2c3ccccc3Sc3ccc(C(F)(F)F)cc32)CC1 [Trifluoperazine dihydrochloride],scaled lipid accumulation score,,0.393
CN1CCN(CCCN2c3ccccc3Sc3ccc(C(F)(F)F)cc32)CC1 [Trifluoperazine 2HCl],scaled lipid accumulation score,[2],≤ 0
same,scaled lipid accumulation score,[1],0.815
CN1CCN(CCCN2c3ccccc3Sc3ccc(C(F)(F)F)cc32)CC1.Cl.Cl [Trifluoperazine dihydrochloride],scaled lipid accumulation score,[1],0.914 (active)
CN1CCN(CCCN2c3ccccc3Sc3ccc(C(F)(F)F)cc32)CC1 [Trifluoperazine hydrochloride],scaled lipid accumulation score,[1],0.396
O=C(O)CCC/C=C\C[C@@H]1[C@@H](/C=C/[C@@H](O)COc2cccc(C(F)(F)F)c2)[C@H](O)C[C@@H]1O [Fluprostenol],scaled lipid accumulation score,[3],0.005 and ≤ -0.021
Cn1c(=O)cc(N2CCC[C@@H](N)C2)n(Cc2cc(F)ccc2C#N)c1=O [Trelagliptin],scaled lipid accumulation score,[2],≤ -0.009
same,scaled lipid accumulation score,[1],≤ 0
O=C(O)CCC/C=C\C[C@H]1C(=O)C=C[C@@H]1/C=C/[C@@H](O)CCc1ccccc1 [17-phenyl trinor Prostaglandin A2],scaled lipid accumulation score,[3],≤ 0
Cc1cc([N+](=O)[O-])ccc1NS(=O)(=O)c1cc(Cl)ccc1Cl,scaled lipid accumulation score,[2],≤ -0.009
same,scaled lipid accumulation score,[1],0.147
Nc1nc2c(cnn2CCc2ccccc2)c2nc(-c3ccco3)nn12,scaled lipid accumulation score,[1],0.583
CCCCC[C@@](C)(O)/C=C/[C@H]1[C@H](O)CC(=O)[C@@H]1C/C=C\CCCC(=O)O [15(R)-15-methyl Prostaglandin E2],scaled lipid accumulation score,[3],≤ 0
CCCCC/C=C\C/C=C\C/C=C\C/C=C\CCCC(=O)O[C@@H](CO)COCCCCCCCCCCCCCCCC [1-Hexadecyl-2-arachidonoyl-glycerol],scaled lipid accumulation score,[3],0.044
CC(C)Oc1ccc(C(=O)N[C@H](CNC(=O)CN(C)C)Cc2ccc(-c3cn4cccc([C@H](C)O)c4n3)cc2)cc1Cl [listing 1 of 2 here],scaled lipid accumulation score,[1],0.882 (active)
CC(C)Oc1ccc(C(=O)N[C@H](CNC(=O)CN(C)C)Cc2ccc(-c3cn4cccc([C@H](C)O)c4n3)cc2)cc1Cl [listing 2 of 2 here],scaled lipid accumulation score,[2],0.464
CCCCCCCC/C=C\CCCCCCCC(=O)N[C@H](CO)Cc1ccc(O)cc1,scaled lipid accumulation score,[3],≤ 0
COCCOc1cc2ncnc(Cl)c2cc1OCCOC,scaled lipid accumulation score,[1],≤ 0
O=C(O)COCCN1CCN(C(c2ccccc2)c2ccc(Cl)cc2)CC1 (configuration not stated) [Cetirizine],scaled lipid accumulation score,[1],≤ 0
CN1[C@@H](CC(=O)c2ccccc2)CCC[C@H]1C[C@H](O)c1ccccc1 [Lobeline hydrochloride],scaled lipid accumulation score,[1],≤ 0 and 0.256
CN1CCC[C@@H]1CCO[C@](C)(c1ccccc1)c1ccc(Cl)cc1 [Clemastine],scaled lipid accumulation score,[1],0.362
CN1CCCC1CCOC(C)(c1ccccc1)c1ccc(Cl)cc1.O=C(O)/C=C/C(=O)O (configuration not stated) [Clemastine fumarate],scaled lipid accumulation score,[1],0.942 (active)
CN(C)C(=O)C(CCN1CCC(O)(c2ccc(Cl)cc2)CC1)(c1ccccc1)c1ccccc1 [Loperamide hydrochloride],scaled lipid accumulation score,,0.682
same,scaled lipid accumulation score,[1],0.699 and 0.787
CN1CCC[C@@H]1CCO[C@](C)(c1ccccc1)c1ccc(Cl)cc1 [Clemastine fumarate] [listing 1 of 2 here],scaled lipid accumulation score,,0.619
CN1CCC[C@@H]1CCO[C@](C)(c1ccccc1)c1ccc(Cl)cc1.O=C(O)/C=C/C(=O)O [Clemastine fumarate],scaled lipid accumulation score,[1],0.861 (active)
CN1[C@@H](CC(=O)c2ccccc2)CCC[C@H]1C[C@H](O)c1ccccc1 [Lobeline alpha (-) hydrochoride],scaled lipid accumulation score,,0.216
CN1[C@@H](CC(=O)c2ccccc2)CCC[C@H]1C[C@H](O)c1ccccc1 [alpha-Lobeline hydrochloride],scaled lipid accumulation score,[1],0.493
O=C(O)COCCN1CCN(C(c2ccccc2)c2ccc(Cl)cc2)CC1 (configuration not stated) [Cetirizine DiHCl],scaled lipid accumulation score,[2],≤ 0
same,scaled lipid accumulation score,[1],≤ 0
CN(C)C(=O)C(CCN1CCC(O)(c2ccc(Cl)cc2)CC1)(c1ccccc1)c1ccccc1 [Loperamide HCl],scaled lipid accumulation score,[2],0.485
same,scaled lipid accumulation score,[1],0.611
O=C(O)COCCN1CCN([C@H](c2ccccc2)c2ccc(Cl)cc2)CC1,scaled lipid accumulation score,[1],≤ 0
O=C(O)COCCN1CCN(C(c2ccccc2)c2ccc(Cl)cc2)CC1 (configuration not stated) [Cetirizine dihydrochloride],scaled lipid accumulation score,,0.024
same,scaled lipid accumulation score,[1],0.244 and ≤ -0.001
CN1[C@@H](CC(=O)c2ccccc2)CCC[C@H]1C[C@H](O)c1ccccc1 [Lobeline],scaled lipid accumulation score,library stock concentration: 5.9 mM,≤ -0.006
CN1CCC[C@@H]1CCO[C@](C)(c1ccccc1)c1ccc(Cl)cc1 [Clemastine Fumarate],scaled lipid accumulation score,[2],0.249
same,scaled lipid accumulation score,[1],0.819
O=C(O)COCCN1CCN(C(c2ccccc2)c2ccc(Cl)cc2)CC1 (configuration not stated) [Cetirizine hydrochloride],scaled lipid accumulation score,[1],≤ -0.027
CN1[C@@H](CC(=O)c2ccccc2)CCC[C@H]1C[C@H](O)c1ccccc1,scaled lipid accumulation score,[1],≤ 0
CSc1ccc2c(c1)N(CCC1CCCCN1C)c1ccccc1S2 (configuration not stated) [Thioridazine hydrochloride],scaled lipid accumulation score,,0.711
same,scaled lipid accumulation score,[4],0.586
same,scaled lipid accumulation score,[1],0.072 and 0.283
CSc1ccc2c(c1)N(CCC1CCCCN1C)c1ccccc1S2 (configuration not stated) [Thioridazine HCl],scaled lipid accumulation score,library stock concentration: 5.4 mM,0.47
CN1CCC[C@@H]1CCO[C@](C)(c1ccccc1)c1ccc(Cl)cc1 [Clemastine fumarate] [listing 2 of 2 here],scaled lipid accumulation score,library stock concentration: 5.8 mM,0.885 (active)
